Results on 39 compounds are retold here after PubChem BioAssay AID602 (SRMLSC, 2007).

This assay is described as follows: reversal of MRP1-mediated doxorubicin resistance, primary screen, H69AR cells, doxorubicin co-treatment (AID 602).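 As to differential viability (reversal): larger differential means the compound sensitizes cells more to doxorubicin.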 The conditions noted are these: CellTiter-Glo, 72 h, at 10 µM; for differential viability (reversal): stronger effect = higher value.
Setting [1] is: H69AR cells + 2 uM doxorubicin, measured here: viability with 2 uM doxorubicin, stronger effect = lower value.
[2] abbreviates: H69AR cells, measured here: cytotoxicity without doxorubicin.

About 35 (0.04%) of roughly 85,000 compounds were called active.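 The calls were made as follows: active = viability drop by adding the cancer drug above about 55%, with treated viability meeting a 40% cutoff (limit read from the data); inactive = the rest, inconclusive results apart.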 This excerpt belongs to a sample that is enriched for actives.

As for `Cn1c(=O)c2c(SCC(=O)N3CCOCC3)nc(C3CC3)nc2n(C)c1=O`, where the note is “H69AR cells + 2 uM doxorubicin”, the differential viability (reversal) is -2.72% (inactive). Further, the viability is, setting by setting: under setting [1], 84.5%; under setting [2], 81.8%.
With `Cc1ccc(Nc2nnc(SCc3ccccc3)s2)cc1`, the differential viability (reversal) (H69AR cells + 2 uM doxorubicin) was 25.2% (inactive). The viability is, setting by setting: under setting [1], 73%; under setting [2], 98.2%.
Take `COc1ccc(-n2c(C)csc2=S)cc1`: the differential viability (reversal) (H69AR cells + 2 uM doxorubicin) was -2.75% (inactive). Also, the viability is, setting by setting: under setting [1], 89.3%; under setting [2], 86.6%.
On the same counts, the results for `CCOc1cc(C(=O)Nc2c(C)ccc3nsnc23)cc(OCC)c1OCC` are -5.65% (inactive), 84% and 78.3%.
On to `Cc1cc2nc(C)n(CCCNC(=O)Nc3ccccc3)c2cc1C`, for which, for the setting “H69AR cells + 2 uM doxorubicin”, the differential viability (reversal) is 7.8% (inactive). Moreover, the viability runs as follows: under setting [1], 83.9%; under setting [2], 91.7%.
For `CCCCN1C(=O)/C(=C2/C=CC=CN2C)SC1=S`, in that order: 1.69% (inactive), 88.5% and 90.2%.
On the same counts, the results for `O=C(Nc1nnc(SCc2ccccc2)s1)c1ccco1` are 5.76% (inactive), 90.2% and 96%.
As for `CCC(C)NC(=O)c1cc(Cl)ccc1OC` (configuration not stated), the differential viability (reversal) (H69AR cells + 2 uM doxorubicin) was 6.89% (inactive). For the same compound, the viability is, setting by setting: under setting [1], 83.6%; under setting [2], 90.5%.
On the same counts, the results for `Cc1cccc2c(=O)n3c(nc12)CCCCC3` are 7.51% (inactive), 83.8% and 91.3%.
For `CCOc1nc(NCCN2CCOCC2)nc(Nc2ccc(C)cc2)n1`, in that order: 15.7% (inactive), 76.1% and 91.8%.
On the same counts, the results for `O=S(=O)(Cc1cc(Sc2ccccc2)nc(-c2ccccc2)n1)c1ccccc1` are -7.14% (inactive), 91.4% and 84.3%.
In the case of `O=C(c1ccc2c(c1)OCO2)N1CCN(C(=O)c2ccco2)CC1`, the differential viability (reversal) (H69AR cells + 2 uM doxorubicin) is 18.9% (inactive). Further, the viability runs as follows: under setting [1], 73%; under setting [2], 91.9%.
For `Cn1c(SCC(=O)C(C)(C)C)nnc1-c1ccccn1`, in that order: 3.29% (inactive), 95% and 98.3%.
For `O=C1CSC(c2cccc(F)c2)N1c1ccc(O)cc1` (configuration not stated), in that order: 12.3% (inactive), 88.2% and 101%.
Regarding `O=C(NCc1cccnc1)Nc1ccccc1F`, the differential viability (reversal) (H69AR cells + 2 uM doxorubicin) is -0.98% (inactive). Besides, the viability by setting is: under setting [1], 99.8%; under setting [2], 98.8%.
For `CCOc1cccc(C(=O)Nc2nnc(-c3cccs3)s2)c1`, in that order: -41.2% (inactive), 103% and 62.1%.
For `O=S(=O)(N1CCCCC1)N1CCNCC1`, in that order: -0.65% (inactive), 101% and 100%.
With `CCc1c(C)sc(NC(=O)c2cccs2)c1C(N)=O`, the differential viability (reversal) (H69AR cells + 2 uM doxorubicin) is 4.09% (inactive). For the same compound, the viability by setting is: under setting [1], 95.6%; under setting [2], 99.7%.
For `COc1cccc(N(CC(=O)NCCSc2ccccn2)S(C)(=O)=O)c1`, in that order: 3.02% (inactive), 92.5% and 95.5%.
With `CCc1ccc(CNC(=O)C2CC(=O)N(CCc3ccc(C)cc3)C2)cc1` (configuration not stated), the differential viability (reversal) (H69AR cells + 2 uM doxorubicin) was 1.99% (inactive). Also, the viability under setting [1] was determined as 97.6% and the viability under setting [2] is 99.5%.
Take `CCN(CC)CCn1c(=S)[nH]c2ncccc2c1=O`: the differential viability (reversal) (H69AR cells + 2 uM doxorubicin) is 12.4% (inactive). In addition, the viability is, setting by setting: under setting [1], 88.8%; under setting [2], 101%.
As for `COCCn1c(=S)[nH]c2cc(C(=O)NCCc3ccc(OC)c(OC)c3)ccc2c1=O`, the differential viability (reversal) (H69AR cells + 2 uM doxorubicin) was 2.26% (inactive). The viability came to 75.8% under setting [1] and 78.1% under setting [2].
On the same counts, the results for `CCOC(=O)c1cnn(Cc2ccccc2Cl)c1N` are 4.58% (inactive), 91.6% and 96.2%.
`CC(C)NC(=O)CSc1ccccc1C(=O)NCc1ccc2c(c1)OCO2`: for the setting “H69AR cells + 2 uM doxorubicin”, the differential viability (reversal) is 5% (inactive). Further, the viability under setting [1] was 91.7% and the viability under setting [2] was 96.7%.
Turning to `COCCCNC(=O)CN1CCN(Cc2ccccc2Cl)C1=O`, the differential viability (reversal) (H69AR cells + 2 uM doxorubicin) is 11.7% (inactive). The viability under setting [1] turned out to be 86.8% and the viability under setting [2] is 98.5%.
Consider `COc1ccc(Cl)cc1C(=O)NCc1cn(C)nc1C`, for which the differential viability (reversal) (H69AR cells + 2 uM doxorubicin) is 5.94% (inactive). Further, the viability is, setting by setting: under setting [1], 80.2%; under setting [2], 86.1%.
In the case of `O=C(CN1CCCCCC1)N1c2ccccc2Sc2ccc(C(F)(F)F)cc21`, the differential viability (reversal) (H69AR cells + 2 uM doxorubicin) is -13.5% (inactive). Also, the viability was 50.3% under setting [1] and 36.8% under setting [2].
Regarding `COc1ccc(-c2nnc(SCC(=O)c3ccc4c(c3)OCCO4)o2)cc1`, the differential viability (reversal) (H69AR cells + 2 uM doxorubicin) is 2.52% (inactive). Also, the viability worked out at 99.1% under setting [1] and 102% under setting [2].
Consider `Cc1cc(O)cc(O)c1C(=O)Cc1cnn(-c2ccccc2)c1`, for which, for the setting “H69AR cells + 2 uM doxorubicin”, the differential viability (reversal) was 13% (inactive). The viability amounted to 66.8% under setting [1] and 79.8% under setting [2].
On the same counts, the results for `COC(=O)c1sccc1NC(=O)CCC1CCCC1` are 11.8% (inactive), 81.7% and 93.5%.
On the same counts, the results for `CCCc1nc(NCc2ccc3c(c2)OCO3)c2nnn(Cc3ccccc3Cl)c2n1` are 1.6% (inactive), 23% and 24.6%.
For `O=C(CCS(=O)(=O)c1cccc2nsnc12)N1CCN(c2ccccc2F)CC1`, in that order: 10.9% (inactive), 80% and 91%.
Regarding `Cc1ccc(NC(=S)NC(NC(=O)Cc2cccc3ccccc23)C(Cl)(Cl)Cl)cc1` (configuration not stated), the differential viability (reversal) (H69AR cells + 2 uM doxorubicin) is 0.19% (inactive). The viability came out at 0.8% under setting [1] and 0.99% under setting [2].
As for `Cc1ccc(O)c(CNc2nc3ccccc3n2C)c1`, for the setting “H69AR cells + 2 uM doxorubicin”, the differential viability (reversal) is 3.81% (inactive). Also, the viability reads like this: under setting [1], 84.6%; under setting [2], 88.4%.
For `CCOC(=O)c1c(N)sc(C(C)=O)c1C`, the differential viability (reversal) (H69AR cells + 2 uM doxorubicin) is 11.1% (inactive). Further, the viability reads like this: under setting [1], 81.7%; under setting [2], 92.8%.
As for `CC(C)CC(N=C1NC(C)(C)Cc2ccccc21)C(=O)O` (configuration not stated), the differential viability (reversal) (H69AR cells + 2 uM doxorubicin) was 9.71% (inactive). Besides, the viability came to 98.6% under setting [1] and 108% under setting [2].
Consider `Cc1nnc(NCCO)c2ccccc12`, for which, where the note is “H69AR cells + 2 uM doxorubicin”, the differential viability (reversal) is 7.47% (inactive). The viability under setting [1] came out at 82.3% and the viability under setting [2] was found to be 89.8%.
For `Cc1ccc(-n2ncc3c(=O)n(-c4ccc(C)c(C)c4)c(-c4ccco4)nc32)cc1`, in that order: -39.7% (inactive), 71% and 31.3%.
On the same counts, the results for `CCOC(=O)C1C(=O)NCC1c1ccccc1` (configuration not stated) are 1.49% (inactive), 98.4% and 99.9%.
